# An excerpt weighted towards active compounds, which were near 19% of everything screened.
# DT40 TDP1 CPT = DT40-hTDP1 cell growth loss with CPT. chicken DT40 Tdp1-/-;hTDP1 cells + 20 nM CPT, ATP luminescence, 48 h. Potency, µM (top dose mostly 46.2 µM), usual class: inhibitors. hit rate 12% among 420,000. AID 686979; also: nearly all actives have a fitted effect of over 55% in size
#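 Cell growth measured by CellTiter-Glo luminescence after a minimum 48 h, 37 C compound exposure with 20 nM CPT in Tdp1-knockout DT40 cells stably expressing hTDP1, seeded 400/well; qHTS titration format.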
# Giardia killer = kills Giardia lamblia; AID 540267; hit rate 0.15% among 340,000; activity change, % at 7.66 µM, hits read low; Giardia lamblia trophozoite viability; in the data active = activity change below about -80%; inconclusive = between about -30% and that limit;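 also: parasites exposed to compound for two days anaerobically before the ATP read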
#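 Luminescent ATP signal served as the viability read-out, measured 15-30 min after adding ATP detection reagent to trophozoites that had been incubated with compounds for 48 hrs at 37 deg C anaerobically at 100 cells/well.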
# ELG1 repair inh = blocks ELG1-dependent DNA repair in HEK293T cells; HEK293T ELG1-luciferase reporter, luminescence, 16 h; DNA damage induced by 5-fluorouridine; AID 504467; hit rate 2.3% among 330,000; Potency, µM (top dose mostly 46.1 µM), actives largely listed as inhibitors; also: nearly all actives have a fitted effect of over 55% in size
#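 Overnight (16 hr) co-exposure of 2,000 cells/well to 5-fluorouridine and compound at 37 °C preceded detection. Luciferase was quantified via ONE-Glo luminescence; loss of signal denotes inhibition.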
# IL-1B inflam inh = blocks inflammasome-driven IL-1 beta release; hit rate 4.7% among 360,000; activity change, % at 57.5 µM; AID 743279; THP-1 LPS/ATP IL-1B secretion, AlphaLISA, 16 h; stronger effect = lower value; in the data active = activity change below about -50%; inconclusive = mostly about -30% to -49%
#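 THP-1 cells pretreated 1 hr with compounds (up to 57.5 uM final), then stimulated with LPS (250 ng/mL final) plus ATP (1.25 mM final); secreted IL-1B measured by AlphaLISA after 16 hr, decreased signal indicating inhibition.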
# TDP1 block = blocks human tyrosyl-DNA phosphodiesterase 1 | Q9NUW8 | recombinant TDP1, AlphaScreen DNA substrate cleavage | Potency, µM (series often up to 130 µM), hits mostly inhibitors | hit rate 0.28% among 350,000 | AID 485290; also: nearly all actives have a fitted effect of over 40% in size
# Target sequence (Q9NUW8 whole entry, looked up): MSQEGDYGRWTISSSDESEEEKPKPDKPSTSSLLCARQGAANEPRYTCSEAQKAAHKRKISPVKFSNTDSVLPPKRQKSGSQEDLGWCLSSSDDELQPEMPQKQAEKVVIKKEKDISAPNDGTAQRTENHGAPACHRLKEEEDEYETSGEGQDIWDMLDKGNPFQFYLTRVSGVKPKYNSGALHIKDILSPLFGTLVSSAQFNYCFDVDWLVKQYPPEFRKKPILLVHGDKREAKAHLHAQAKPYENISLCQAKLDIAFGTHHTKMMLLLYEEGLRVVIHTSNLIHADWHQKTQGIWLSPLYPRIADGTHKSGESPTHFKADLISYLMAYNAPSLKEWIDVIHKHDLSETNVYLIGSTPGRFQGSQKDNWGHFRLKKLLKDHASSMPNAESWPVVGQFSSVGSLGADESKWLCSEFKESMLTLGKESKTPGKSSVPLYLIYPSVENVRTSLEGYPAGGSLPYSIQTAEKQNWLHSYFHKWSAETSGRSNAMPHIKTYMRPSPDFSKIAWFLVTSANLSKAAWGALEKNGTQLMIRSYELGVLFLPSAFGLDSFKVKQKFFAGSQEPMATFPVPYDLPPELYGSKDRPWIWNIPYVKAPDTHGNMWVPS
#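 Compounds were preincubated with Tdp1 (1 nM final) for 15 min at room temperature before substrate (15 nM final) started a 5 min reaction; beads (10 ug/ml final) were then added for 10 min before AlphaScreen detection.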
# TDP1 cell noCPT = qHTS for Inhibitors of human tyrosyl-DNA phosphodiesterase 1 (TDP1): qHTS in cells in absence of CPT; Potency, µM (doses to about 46.2 µM), usual class: inhibitors; hit rate 15% among 420,000; DT40 Tdp1-/- hTDP1 cells, no CPT, ATP luminescence, 48 h; AID 686978, 2013; also: nearly all actives have a fitted effect of over 55% in size
#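 DT40 Tdp1-/-;hTDP1 cells, no CPT (DMSO vehicle only), 400 cells/well; compounds pin-transferred; ≥48 hr, 37 °C; CellTiter-Glo 30 min RT dark, luminescence read.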
# Numbers stand for hits; . = inactive; ? = inconclusive; / = no result given; [ ] = another dose, or the depositor's remark. Unless noted, calls follow the shape of the dose curve; as a rule, active = well fitted curve in the direction sought with a large enough effect; inconclusive = small, poorly fitted or top-dose-only effect, or another doubt; inactive = no such curve, though single readings can be large; an effect the other way counts as inactive or inconclusive.
SMILES,DT40 TDP1 CPT,Giardia killer,ELG1 repair inh,IL-1B inflam inh,TDP1 block,TDP1 cell noCPT
COc1ccc(C2c3cccn3CCN2S(=O)(=O)c2ccc([N+](=O)[O-])cc2)cc1 (stereo unspecified),?,/,/,/,.,?
COCc1nnc(NC(=O)c2ccc(S(=O)(=O)N(C)c3ccccc3)cc2)o1,16µM,.,.,.,.,?
Cc1noc(C)c1CSc1nc2ccccc2[nH]1,.,?,.,.,.,.
COCCNC(=S)N1CCc2cc(OC)c(OC)cc2C1COc1cc(C)cc(C)c1 (stereo unspecified),25.9µM,.,?,?,.,?
Cc1cccn2c(=O)c3cc(C(=O)NCCN4CCOCC4)c(=N)n(Cc4ccc(F)cc4)c3nc12,7.31µM,.,.,?,.,7.31µM
COc1cccc(CCNC(=O)c2cnc3sc(N4CCCC4)nn3c2=O)c1,15µM,/,/,/,.,16µM
COc1ccc(C(=O)C2=NN(C(C)=O)CC2c2ccco2)cc1 (stereo unspecified),.,.,?,.,.,.
Cc1ccc(S(=O)(=O)N2CCN(C(C)C(=O)NCC(C)c3ccccc3)CC2)cc1 (stereo unspecified),?,.,?,.,.,23.1µM
COc1ccc(C(=O)CC(=O)C(=O)Nc2ccccc2C(F)(F)F)cc1,10µM,.,?,.,/,6.5µM
COc1ccccc1-n1cnnc1SC(C)C(=O)NCC1CCCO1 (stereo unspecified),.,.,.,.,.,?
CC(=O)N1CCCC(N2CCN(c3cccc(C(F)(F)F)c3)CC2)C1 (stereo unspecified),.,.,.,.,/,.
Cc1ccc(-c2nn(-c3ccccc3)cc2NC(=O)CCl)cc1,3.26µM,.,?,-99.7,.,2.59µM
Cc1cc(C)n(-c2ccn(Cc3ccc(Cl)cc3Cl)c(=O)n2)n1,20.6µM,.,?,.,.,16.4µM
O=C1N(Cc2cccc(Cl)c2)C[C@@H]2C[C@@H](c3cccn3-c3nccs3)N3CCC[C@@]123,?,.,.,-82,.,16µM
CCCCSc1nnc2c(n1)OC(c1ccc(Br)s1)Nc1ccccc1-2 (stereo unspecified),?,/,/,/,/,18µM
Cc1ccc(NC(=O)CCc2c(C)nc3cc(-c4ccccc4)nn3c2C)cc1F,?,/,/,/,.,?
N#Cc1ccc(-c2cccs2)nc1SCc1cccnc1,0.52µM,.,.,.,.,0.41µM
COc1ccc2[nH]c(=O)c(CN(CC3CCCO3)S(=O)(=O)c3ccccc3F)cc2c1 (stereo unspecified),?,.,?,.,/,?
COc1ccc(C2(c3ccc(OC)cc3)NC(=O)NC2=O)cc1,.,.,.,.,.[0.0935 µM],.
COc1cc2[nH]c(C)c(-c3ccccc3)c(=O)c2cc1Cl,.,/,/,.,/,.
O=c1c2ccccc2nc(SCc2cccc(F)c2)n1-c1cccc(S(=O)(=O)N2CCCC2)c1,12µM,.,.,.,.,18µM
Cc1cc(C)c(NC(=O)C2CCCN(C(=O)c3cnn(-c4ccccc4)c3-n3cccc3)C2)c(C)c1 (stereo unspecified),?,/,/,/,.,?
CCOc1ccc(CCNC(=O)C2CCN(S(=O)(=O)N3CCC(C)CC3)CC2)cc1OCC,?,.,?,.,.,?
COc1cc(C2CC(=O)Oc3cc4c(cc32)OCO4)cc(OC)c1OC (stereo unspecified),.,.,?,.,.,.
CCCCNC(=O)c1cn(-c2ccc(OCC)cc2)c(=O)c2cc(OC)c(OC)cc12,?,.,23µM,.,.,?
SMILES,DT40 TDP1 CPT,Giardia killer,ELG1 repair inh,IL-1B inflam inh,TDP1 block,TDP1 cell noCPT
CCC1CC2(C)NC(=O)c3c(sc4c3CC(C)(C)OC4)N2C1=O (stereo unspecified),?,.,?,.,.,20.6µM
COc1ccc(C=C2SC(=S)NC2=O)cc1,?,.,/,.,/,18µM
CC(=O)Nc1sc2c(c1-c1nc3ccccc3s1)CN(C(C)C)CC2,/,.,?,/,.,/
Cc1ccc(-c2csc(N3CCC[C@@H]3C(=O)NCCn3c(-c4ccncc4)nc4ccccc43)n2)cc1,?,.,14.6µM,?,/,13µM
Cc1ccc(C(=O)n2c(-c3ccccc3)cnc2SCC(=O)Nc2ccc(C)cc2C)cc1,?,.,?,.,.,26µM
O=C(CN(c1ccccc1)S(=O)(=O)c1ccccc1)Nc1ccccc1C(=O)NCc1ccco1,?,.,?,.,.,16µM
CN(Cc1ccccc1)C(=O)CSc1c2c(nc3ccc(Cl)cc13)CCCC2,?,/,/,/,.,16.4µM
O=C(Nc1cccc(-c2nc3ncccc3o2)c1)c1cc2ccccc2o1,21µM,.,?,.,.,23µM
Cc1ccccc1OCC(=O)NNC(=O)Nc1ccc(Cl)cc1,5.8µM,.,.,.,.,4.6µM
CN(C)c1cc(O)c(C(=S)Nc2ccccc2)c(N(C)C)c1,16µM,.,.,.,.,?
Cc1cccn2c(=O)c(/C=C(\C#N)C(=O)NCc3ccco3)c(N3CCCCC3)nc12,?,.,18µM,.,.,?
COc1ccc2oc3cc(C)[n+]([O-])c(-c4ccc(Br)cc4)c3c2c1,?,.,20.6µM,.,.,0.0082µM
CCC1C(=O)NCCN1Cc1ccc2c(c1)CN(Cc1ccc(OC)cc1OC)CCO2 (stereo unspecified),.[9.04 µM],/,/,/,/,?
Cc1ccccc1NC(=O)Cn1c(=O)n(CCCCCC(=O)NCc2ccccc2Cl)c(=O)c2sccc21,?,/,/,/,.,?
COc1ccc(/C=C/C(=O)N2CCN(c3ccccn3)CC2)cc1OC,.,.,.,.,.,?
CCn1cc(C(=O)N2CCCC(N3CCN(c4cccc(C(F)(F)F)c4)CC3)C2)cn1 (stereo unspecified),?,.,.,.,.,?
CC1(C)Cc2nc3sc4c(OCc5ccccc5)ncnc4c3cc2CO1,?,.,.,.,.,18.4µM
Cc1ccc[n+](-c2nc([O-])sc2C=O)c1,.,.,.,.,28µM,.
CC(Sc1n[nH]c(-c2ccccc2F)n1)C(=O)Nc1ccc(S(N)(=O)=O)cc1 (stereo unspecified),.,.,.,.,.,.
CCOc1ccc(Cl)cc1-c1cc(C(=O)Nc2ccc(OC)nc2)[nH]n1,?,/,/,.,/,?
CCN(CC)C(=O)[C@H]1C[C@H](CC(=O)NCc2cccc(C(F)(F)F)c2)C(=O)N2CCc3c([nH]c4cc(CCC(=O)N(C)C)ccc34)[C@]12C,?,.,.,.,.,?
CN(c1ccccc1)S(=O)(=O)c1cccc(C(=O)NCC(c2cccs2)N2CCOCC2)c1 (stereo unspecified),?,/,/,.,/,16µM

# Source: PubChem BioAssay
